High-throughput results: PubChem BioAssay, several laboratories
MITF TRPM1 inh: MITF TRPM1 promoter inhibition in SK-MEL-5 cells. SK-MEL-5 TRPM1 promoter luciferase, 24 h. inhibition, % at 12.5 µM. 0.83% of 330,000 active;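 active = mean inhibition across replicates of 60% or more, whatever share of single replicates reaches that level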
TROY NFkB inh: TROY signaling inhibition; Q293 LMP1-TROYcd NF-kB luciferase reporter, 4 h; inhibition, % at 10 µM; 0.98% of 360,000 active; AID 1347056;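 active = compounds whose plate-normalised and pattern-corrected inhibition of the luciferase reporter signal at the single screening dose is 50% or more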
TWEAK Fn14 block: blocks TWEAK-Fn14 interaction in a reporter cell assay; TWEAK-stimulated Fn14 reporter cells, luciferase luminescence, 8 h; inhibition, % at 10 µM; 2% of 360,000 active; AID 1159606; in the data active = inhibition above about 50%
EBV LMP1 NFkB: reduces LMP1-driven NF-kappaB luciferase signal; LMP1-induced NF-kappaB luciferase reporter cells, luminescence; inhibition, % at 12.5 µM; 0.69% of 350,000 active; AID 504558; in the data active = inhibition above about 41%
Shn3 3UTR inh: reduces Shn3 3'UTR luciferase signal in osteoblasts | Clone20 osteoblast Shn3 3'UTR firefly luciferase, 24 h | 0.52% of 360,000 active | inhibition, % at 12.5 µM;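 active = mean inhibition of at least 75% with every replicate also reaching 75%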
Peg3 prom inh: Peg3 promoter activity inhibition; 1.7% of 360,000 active; HeLa PEG-Prom luciferase reporter, luminescence, overnight; inhibition, % at 20 µM;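 active = inhibition of at least 50% at 20 µM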
Each line names hits and unclear results; the compound was inactive in the other large screens. This is a sample that favours compounds with a hit; in the whole collection about 4.1% have one here.

COc1ccc(C(=O)Nn2c(SCC(=O)c3ccc(Cl)cc3)nc3ccccc3c2=O)cc1	TROY NFkB inh 79, TWEAK Fn14 block 91, EBV LMP1 NFkB 48
CC(=O)N1c2ccc(S(=O)(=O)N3CCC(C(=O)Nc4ccc(C)cn4)CC3)cc2CC1C (stereo unspecified)	none
CC1CCCCC1NC(=O)NC(=O)CCl (stereo unspecified)	Peg3 prom inh 55.0 (no result: MITF TRPM1 inh)
COc1ccc(CCN2C(=O)c3cccc4c(C(=O)N5CCCCC5)ccc(c34)C2=O)cc1OC	TROY NFkB inh 57, TWEAK Fn14 block 78, Peg3 prom inh 89
O=[N+]([O-])c1ccc(Nc2nc(N/N=C/c3cccc(F)c3)nc(N3CCCC3)n2)cc1	none
Cc1ccc(S(=O)(=O)N2[C@@H](c3ccc(Cl)c(Cl)c3)C(C(=O)O)=C[C@H]2CC2CCCC2)cc1	TROY NFkB inh 67
Cc1sc2ncnc(Sc3nnnn3-c3ccc(Cl)cc3)c2c1C	MITF TRPM1 inh 73, TROY NFkB inh 65, TWEAK Fn14 block 102, Peg3 prom inh 88
CCOC(=O)/C(C#N)=N/Nc1ccc(S(=O)(=O)N2CCc3ccccc32)cc1	TROY NFkB inh 52.2
COc1ccc(CNC(=O)Cn2cnc3c(NCc4ccccc4)ncnc32)cc1	none
COc1ccc(N(/N=C2\Sc3ccccc3C2=O)C(C)=O)cc1	none
CN(Cc1ccc(OCC(O)CN2CCCCC2)cc1)Cc1ccnc2ccccc12 (stereo unspecified)	Shn3 3UTR inh 87
COc1ccc(-c2sc3ccc(N4CCOCC4)cc3c2C#CC(C)(C)O)cc1	none
CCN(CC)S(=O)(=O)c1ccc(C)c(NC(=S)N2CCN(c3ccccn3)CC2)c1	none
O=C(NCCN1CCCCC1)Nc1ccc(F)cc1F	none
Cc1ccc(C(=O)Nc2nnc(SCC(=O)N3CCCc4ccccc43)s2)cc1	TWEAK Fn14 block 55, EBV LMP1 NFkB 51
O=C(COC(=O)c1c[nH]c2ccccc12)Nc1ccc([N+](=O)[O-])cc1	none
COc1cc(CNCCCN2CCOCC2)c(Br)cc1OCC(=O)Nc1ccccc1C	none
COc1cc2nc(SCc3ccc(C(F)(F)F)cc3)n(Cc3cccs3)c(=N)c2cc1OC	none
O=S(=O)(CCN1CCCCC1)CCS(=O)(=O)CCN1CCCCC1	TROY NFkB inh 61
Cc1ccc(/C=N/n2c(C)nnc2C)o1	none
O=[N+]([O-])c1ccc(COc2ccc(-c3[nH]ncc3-c3ccc(Cl)cc3)c(O)c2)cc1	TWEAK Fn14 block 51
O=C(Cc1cccs1)N1CCN(S(=O)(=O)c2cccc([N+](=O)[O-])c2)CC1	none
Cc1ccccc1S(=O)(=O)Cc1ccc(C(=O)N2CCN(c3ccc(F)cc3)CC2)o1	none
O=C1/C(=C/N(C(=O)c2ccco2)c2ccc(Cl)cc2)Sc2ccccc21	TROY NFkB inh 60, TWEAK Fn14 block 83
COc1ccc(C(=O)Nn2c(C)nc3ccccc3c2=O)cc1	none
Cc1ccnc(NC(=O)c2oc3ccccc3c2C)c1	TWEAK Fn14 block 50.7
O=C(/C=C\c1ccco1)Nc1nc(-c2ccccc2)cs1	none
N#C/C(=N\Nc1ccc(S(=O)(=O)N2CCc3ccccc32)cc1)C(N)=S	TROY NFkB inh 72.3, TWEAK Fn14 block 57.9
COc1cccc(/C=N/n2c(C3CCCCC3)n[nH]c2=S)c1O	TWEAK Fn14 block 60
O=C(NCCc1ccc(Cl)cc1)C1CCC(CNc2nc(=S)[nH]c3ccccc23)CC1 (stereo unspecified)	MITF TRPM1 inh 76
COC(=O)C(C(=O)OC)C1C=CCN(C(C)=O)C1 (stereo unspecified)	none
Cc1ccc(SCCC(=O)NCCSCc2ccccc2C)cc1	none
C=C(C(=O)c1ccccc1)C(c1ccccc1)C(C)C(=O)c1ccccc1 (stereo unspecified)	TWEAK Fn14 block 51
O=C(NCc1ccccc1)c1nc(S(=O)(=O)Cc2ccccc2)ncc1Cl	TROY NFkB inh 70, TWEAK Fn14 block 82, Shn3 3UTR inh 94, Peg3 prom inh 105
COc1ccccc1CNCC(=O)Nc1ccccc1-n1cccc1	none
Cc1ccc(C(=O)N/C(=C\c2ccc(C(C)C)cc2)C(=O)NCCCN2CCOCC2)cc1	none
O=C(Nc1nc(-c2ccc(S(=O)(=O)N3CCOCC3)cc2)cs1)c1ccccc1	TROY NFkB inh 53.1, TWEAK Fn14 block 85.4
Cc1ccc(C(=O)Nc2ccc(Cl)cn2)cc1	TWEAK Fn14 block 56
O=c1c(Cl)c(Cl)cnn1-c1ccccc1	MITF TRPM1 inh 88, TWEAK Fn14 block 91, Peg3 prom inh 115
CC(=O)Nc1ccc(OCC(O)Cn2c3ccccc3c3ccccc32)cc1 (stereo unspecified)	none
O=C(c1ccccc1)c1coc2c1C(=O)c1ccccc1C2=O	TWEAK Fn14 block 68
O=C1c2ccccc2C(=O)N1CC1=CCS(=O)(=O)C1	none
COc1ccc(-c2csc(NC(=O)c3ccccc3F)n2)cc1	none
CC(C)C1C(=O)N(Cc2cn(CCC3OCCCO3)nn2)CCS(=O)(=O)N1Cc1ccc(-c2ccc(Cl)c(Cl)c2)cc1 (stereo unspecified)	Peg3 prom inh 88 (no result: MITF TRPM1 inh)
CC(=O)Nc1nc(=S)n(-c2ccccc2)[nH]1	none
Cc1cc(N2CCN(c3ccc(C(F)(F)F)cc3[N+](=O)[O-])CC2)c2ccccc2n1	none
COc1ccc(N(CC(=O)N2CCN(Cc3ccccc3)CC2)S(C)(=O)=O)c(OC)c1	none
COc1ccc(C2NC(=S)NC3=C2CCCC3=C2SCCS2)cc1 (stereo unspecified)	MITF TRPM1 inh 84.4
COc1ccc(C2CC(=O)N(C)c3ccccc3S2)cc1 (stereo unspecified)	TROY NFkB inh 57, TWEAK Fn14 block 70
COCCn1c(C)cc(/C=C2/NC(=O)N(c3cccc(Cl)c3)C2=O)c1C	TROY NFkB inh 81, TWEAK Fn14 block 82
Cc1cc(NC(=O)c2cccc(S(=O)(=O)N3CCCCCC3)c2)n(-c2ccccn2)n1	TWEAK Fn14 block 51.8
COc1cc(SC)ccc1C(=O)Nc1ccc(Cl)cn1	TROY NFkB inh 74, TWEAK Fn14 block 91, EBV LMP1 NFkB 68
CCCOc1ccc(C(=O)Nc2ccc(Cl)cn2)cc1	TWEAK Fn14 block 57
CCOC(=O)c1cn(CC2CC2)c2cc(F)c(F)cc2c1=O	none
Cc1cc(C)c(C#N)c(SCc2ccc(F)cc2)n1	none
COc1ccc(-c2cc(C(=O)Nc3c(C)n(C)n(-c4ccccc4)c3=O)c3ccccc3n2)cc1	none
CCC(=O)c1ccc(N2CCN(C(=O)COc3ccc(F)cc3)CC2)c(F)c1	TWEAK Fn14 block 80.6 (no result: TROY NFkB inh)
O=C(C/C=N/OCc1ccc(Cl)cc1)c1cnc(-c2ccccc2)s1	none
C[C@@H]([C@@H](O)c1ccccc1)N(C)C(=O)C(N)Cc1ccccc1 (stereo partly specified)	none
Cc1ccc(-c2nn(-c3ccccc3)cc2CO)cc1	none
OC[C@@H]1CN(Cc2ccc(-c3ccccc3)cc2)C[C@H](n2cnc3c(N4CCOCC4)ncnc32)O1	none (no result: MITF TRPM1 inh, EBV LMP1 NFkB)
